{"source": "paper PMC8384837", "about": "“Expanding the binding specificity for RNA recognition by a PUF domain”", "assay_in_all_cases": "yeast three-hybrid, YBZ-1, SC-Leu-His + 0.5 mM 3-AT, 4 days", "conditions_in_all_cases": "tags: N-Gal4 AD-HA kept; label: inside an RPR1-promoter hybrid RNA with tandem MS2 sites; ssRNA", "key": {"PUM1 PUF domain R3-RSG": {"target": "PUM1 PUF domain R3-RSG (Homo sapiens, UniProt Q14671 828-1176, C935R;R936S;Q939G)", "outline": "(§1)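 Pumilio-1 PUF domain libraries, randomized at the three base-contacting residues of each repeat, were co-expressed with matching RNA elements from a centromeric plasmid in strain YBZ-1, which carries a LexA–MS2 coat fusion and a HIS3 reporter. Transformants grew for four days on SC-Leu (input) or on SC-Leu-His + 0.5 mM 3-AT (selection), and the repeat regions were PCR-amplified and Illumina-sequenced. The interaction score is the log change in variant frequency from input to selection. That logarithm is base 2, with a pseudocount of 1 where a variant was absent.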"}, "PUM1 PUF domain R8-RFY": {"target": "PUM1 PUF domain R8-RFY (Homo sapiens, UniProt Q14671 828-1176, N1122R;Y1123F;Q1126Y)", "outline": "as §1"}, "PUM1 PUF domain R4-FNC": {"target": "PUM1 PUF domain R4-FNC (Homo sapiens, UniProt Q14671 828-1176, N971F;H972N;Q975C)", "outline": "as §1"}, "PUM1 PUF domain R4-PFL": {"target": "PUM1 PUF domain R4-PFL (Homo sapiens, UniProt Q14671 828-1176, N971P;H972F;Q975L)", "outline": "as §1"}, "PUM1 PUF domain R4-SHS": {"target": "PUM1 PUF domain R4-SHS (Homo sapiens, UniProt Q14671 828-1176, N971S;Q975S)", "outline": "as §1"}, "PUM1 PUF domain R4-SNI": {"target": "PUM1 PUF domain R4-SNI (Homo sapiens, UniProt Q14671 828-1176, N971S;H972N;Q975I)", "outline": "as §1"}, "PUM1 PUF domain R4-DHS": {"target": "PUM1 PUF domain R4-DHS (Homo sapiens, UniProt Q14671 828-1176, N971D;Q975S)", "sequence (Q14671 828-1176 N971D/Q975S)": "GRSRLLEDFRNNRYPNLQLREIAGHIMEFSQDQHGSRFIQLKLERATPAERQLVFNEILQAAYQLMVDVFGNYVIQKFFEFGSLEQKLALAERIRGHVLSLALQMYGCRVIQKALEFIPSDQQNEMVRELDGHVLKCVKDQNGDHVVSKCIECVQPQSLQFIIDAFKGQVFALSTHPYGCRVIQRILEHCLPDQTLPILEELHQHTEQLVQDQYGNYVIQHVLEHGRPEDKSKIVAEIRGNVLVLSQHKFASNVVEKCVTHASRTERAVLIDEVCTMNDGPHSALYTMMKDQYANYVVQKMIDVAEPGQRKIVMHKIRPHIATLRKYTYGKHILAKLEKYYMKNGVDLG", "outline": "as §1"}, "PUM1 PUF domain R4-SPY": {"target": "PUM1 PUF domain R4-SPY (Homo sapiens, UniProt Q14671 828-1176, N971S;H972P;Q975Y)", "outline": "as §1"}, "PUM1 PUF domain R7-ARR": {"target": "PUM1 PUF domain R7-ARR (Homo sapiens, UniProt Q14671 828-1176, S1079A;N1080R;E1083R)", "outline": "as §1"}, "PUM1 PUF domain R5-LFR": {"target": "PUM1 PUF domain R5-LFR (Homo sapiens, UniProt Q14671 828-1176, C1007L;R1008F;Q1011R)", "outline": "as §1"}, "PUM1 PUF domain R6-CFK": {"target": "T1, PUM1 PUF domain R6-CFK (Homo sapiens, UniProt Q14671 828-1176, N1043C;Y1044F;Q1047K)", "T1 sequence": "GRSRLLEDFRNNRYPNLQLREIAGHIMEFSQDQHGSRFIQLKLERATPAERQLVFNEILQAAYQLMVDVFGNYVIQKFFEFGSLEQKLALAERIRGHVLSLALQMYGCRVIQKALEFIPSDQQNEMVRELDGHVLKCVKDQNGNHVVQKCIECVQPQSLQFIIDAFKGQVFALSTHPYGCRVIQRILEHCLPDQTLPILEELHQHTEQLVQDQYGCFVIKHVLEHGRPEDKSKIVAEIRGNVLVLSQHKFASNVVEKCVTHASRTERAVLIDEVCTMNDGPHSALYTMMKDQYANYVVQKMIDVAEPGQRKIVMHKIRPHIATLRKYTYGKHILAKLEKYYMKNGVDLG", "outline": "as §1"}, "PUM1 PUF domain R4-ALC": {"target": "PUM1 PUF domain R4-ALC (Homo sapiens, UniProt Q14671 828-1176, N971A;H972L;Q975C)", "outline": "as §1"}, "PUM1 PUF domain R3-SAE": {"target": "PUM1 PUF domain R3-SAE (Homo sapiens, UniProt Q14671 828-1176, C935S;R936A;Q939E)", "outline": "as §1"}, "PUM1 PUF domain R5-HCR": {"target": "PUM1 PUF domain R5-HCR (Homo sapiens, UniProt Q14671 828-1176, C1007H;R1008C;Q1011R)", "outline": "as §1"}, "PUM1 PUF domain R5-RGK": {"target": "PUM1 PUF domain R5-RGK (Homo sapiens, UniProt Q14671 828-1176, C1007R;R1008G;Q1011K)", "sequence (Q14671 828-1176 C1007R/R1008G/Q1011K)": "as the sequence (Q14671 828-1176 N971D/Q975S) above, with D144N, S148Q, C180R, R181G, Q184K counted along it", "outline": "as §1"}, "PUM1 PUF domain R6-IFC": {"target": "T2, PUM1 PUF domain R6-IFC (Homo sapiens, UniProt Q14671 828-1176, N1043I;Y1044F;Q1047C)", "T2 sequence": "T1 sequence with C216I, K220C", "outline": "as §1"}, "PUM1 PUF domain R2-DWC": {"target": "PUM1 PUF domain R2-DWC (Homo sapiens, UniProt Q14671 828-1176, N899D;Y900W;Q903C)", "outline": "as §1"}, "PUM1 PUF domain R6-GWE": {"target": "T3, PUM1 PUF domain R6-GWE (Homo sapiens, UniProt Q14671 828-1176, N1043G;Y1044W;Q1047E)", "T3 sequence": "T1 sequence with C216G, F217W, K220E", "outline": "as §1"}, "PUM1 PUF domain R5-QRD": {"target": "PUM1 PUF domain R5-QRD (Homo sapiens, UniProt Q14671 828-1176, C1007Q;Q1011D)", "outline": "as §1"}, "PUM1 PUF domain R7-EPG": {"target": "PUM1 PUF domain R7-EPG (Homo sapiens, UniProt Q14671 828-1176, S1079E;N1080P;E1083G)", "outline": "as §1"}}, "note": "Positions count from the first letter of the chain named.", "data": [{"sequence": "GGCUAGAACUAGUGGAUCCCCCGGCGCCCGGCGGCUCGAGCCCGGGUAAGUGUAAUUAGUCUGCAUGCCGCCGGGCGCCAUGCCUGCAGGUCGACUCUAGAAAACAUG", "values": [{"measurement": "binding signal", "setting": "PUM1 PUF domain R3-RSG", "value": "3.59 log2 enrichment (interaction score)"}]}, {"sequence": "GGCUAGAACUAGUGGAUCCCCCGGCGCCCGGCGGCUCGAGCCCGGGUAAGCGUAAAUAGUCUGCAUGCCGCCGGGCGCCAUGCCUGCAGGUCGACUCUAGAAAACAUG", "values": [{"measurement": "binding signal", "setting": "PUM1 PUF domain R8-RFY", "value": "5.49 log2 enrichment (interaction score)"}]}, {"sequence": "GGCUAGAACUAGUGGAUCCCCCGGCGCCCGGCGGCUCGAGCCCGGGUAAGUGUAUAUAGUCUGCAUGCCGCCGGGCGCCAUGCCUGCAGGUCGACUCUAGAAAACAUG", "values": [{"measurement": "binding signal", "setting": "PUM1 PUF domain R4-FNC", "value": "3.02 log2 enrichment (interaction score)"}, {"measurement": "binding signal", "setting": "PUM1 PUF domain R4-PFL", "value": "4.21 log2 enrichment (interaction score)"}, {"measurement": "binding signal", "setting": "PUM1 PUF domain R4-SHS", "value": "6.15 log2 enrichment (interaction score)"}, {"measurement": "binding signal", "setting": "PUM1 PUF domain R4-SNI", "value": "3.45 log2 enrichment (interaction score)"}, {"measurement": "binding signal", "setting": "PUM1 PUF domain R4-DHS", "value": "5.89 log2 enrichment (interaction score)"}, {"measurement": "binding signal", "setting": "PUM1 PUF domain R4-SPY", "value": "1.88 log2 enrichment (interaction score)"}]}, {"sequence": "GGCUAGAACUAGUGGAUCCCCCGGCGCCCGGCGGCUCGAGCCCGGGUAAGUCUAAAUAGUCUGCAUGCCGCCGGGCGCCAUGCCUGCAGGUCGACUCUAGAAAACAUG", "values": [{"measurement": "binding signal", "setting": "PUM1 PUF domain R7-ARR", "value": "3.14 log2 enrichment (interaction score)"}]}, {"sequence": "GGCUAGAACUAGUGGAUCCCCCGGCGCCCGGCGGCUCGAGCCCGGGUAAGUGUAAAUAGUCUGCAUGCCGCCGGGCGCCAUGCCUGCAGGUCGACUCUAGAAAACAUG", "values": [{"measurement": "binding signal", "setting": "PUM1 PUF domain R5-LFR", "value": "2.2 log2 enrichment (interaction score)"}, {"measurement": "binding signal", "setting": "PUM1 PUF domain R4-DHS", "value": "4.49 log2 enrichment (interaction score)"}, {"measurement": "binding signal", "setting": "PUM1 PUF domain R6-CFK", "value": "3.27 log2 enrichment (interaction score)"}, {"measurement": "binding signal", "setting": "PUM1 PUF domain R4-ALC", "value": "3.15 log2 enrichment (interaction score)"}, {"measurement": "binding signal", "setting": "PUM1 PUF domain R4-SPY", "value": "3.88 log2 enrichment (interaction score)"}]}, {"sequence": "GGCUAGAACUAGUGGAUCCCCCGGCGCCCGGCGGCUCGAGCCCGGGUAAGUGUAAGUAGUCUGCAUGCCGCCGGGCGCCAUGCCUGCAGGUCGACUCUAGAAAACAUG", "values": [{"measurement": "binding signal", "setting": "PUM1 PUF domain R3-SAE", "value": "4.99 log2 enrichment (interaction score)"}, {"measurement": "binding signal", "setting": "PUM1 PUF domain R3-RSG", "value": "1.02 log2 enrichment (interaction score)"}]}, {"sequence": "GGCUAGAACUAGUGGAUCCCCCGGCGCCCGGCGGCUCGAGCCCGGGUAAGUGUUAAUAGUCUGCAUGCCGCCGGGCGCCAUGCCUGCAGGUCGACUCUAGAAAACAUG", "values": [{"measurement": "binding signal", "setting": "PUM1 PUF domain R5-HCR", "value": "2.43 log2 enrichment (interaction score)"}, {"measurement": "binding signal", "setting": "PUM1 PUF domain R5-RGK", "value": "3.44 log2 enrichment (interaction score)"}]}, {"sequence": "GGCUAGAACUAGUGGAUCCCCCGGCGCCCGGCGGCUCGAGCCCGGGUAAGUGUCAAUAGUCUGCAUGCCGCCGGGCGCCAUGCCUGCAGGUCGACUCUAGAAAACAUG", "values": [{"measurement": "binding signal", "setting": "PUM1 PUF domain R5-HCR", "value": "2.3 log2 enrichment (interaction score)"}, {"measurement": "binding signal", "setting": "PUM1 PUF domain R5-RGK", "value": "2.71 log2 enrichment (interaction score)"}]}, {"sequence": "GGCUAGAACUAGUGGAUCCCCCGGCGCCCGGCGGCUCGAGCCCGGGUAAGUGAAAAUAGUCUGCAUGCCGCCGGGCGCCAUGCCUGCAGGUCGACUCUAGAAAACAUG", "values": [{"measurement": "binding signal", "setting": "PUM1 PUF domain R6-IFC", "value": "5.44 log2 enrichment (interaction score)"}]}, {"sequence": "GGCUAGAACUAGUGGAUCCCCCGGCGCCCGGCGGCUCGAGCCCGGGUAAGUGUAAAAAGUCUGCAUGCCGCCGGGCGCCAUGCCUGCAGGUCGACUCUAGAAAACAUG", "values": [{"measurement": "binding signal", "setting": "PUM1 PUF domain R2-DWC", "value": "7.69 log2 enrichment (interaction score)"}]}, {"sequence": "GGCUAGAACUAGUGGAUCCCCCGGCGCCCGGCGGCUCGAGCCCGGGUAAGUGGAAAUAGUCUGCAUGCCGCCGGGCGCCAUGCCUGCAGGUCGACUCUAGAAAACAUG", "values": [{"measurement": "binding signal", "setting": "PUM1 PUF domain R6-GWE", "value": "5.02 log2 enrichment (interaction score)"}]}, {"sequence": "GGCUAGAACUAGUGGAUCCCCCGGCGCCCGGCGGCUCGAGCCCGGGUAAGUGUGAAUAGUCUGCAUGCCGCCGGGCGCCAUGCCUGCAGGUCGACUCUAGAAAACAUG", "values": [{"measurement": "binding signal", "setting": "PUM1 PUF domain R5-QRD", "value": "5.16 log2 enrichment (interaction score)"}, {"measurement": "binding signal", "setting": "PUM1 PUF domain R5-RGK", "value": "1.16 log2 enrichment (interaction score)"}]}, {"sequence": "GGCUAGAACUAGUGGAUCCCCCGGCGCCCGGCGGCUCGAGCCCGGGUAAGUUUAAAUAGUCUGCAUGCCGCCGGGCGCCAUGCCUGCAGGUCGACUCUAGAAAACAUG", "values": [{"measurement": "binding signal", "setting": "PUM1 PUF domain R7-ARR", "value": "3.69 log2 enrichment (interaction score)"}, {"measurement": "binding signal", "setting": "PUM1 PUF domain R7-EPG", "value": "3.69 log2 enrichment (interaction score)"}]}, {"sequence": "GGCUAGAACUAGUGGAUCCCCCGGCGCCCGGCGGCUCGAGCCCGGGUAAGUGUACAUAGUCUGCAUGCCGCCGGGCGCCAUGCCUGCAGGUCGACUCUAGAAAACAUG", "values": [{"measurement": "binding signal", "setting": "PUM1 PUF domain R4-SNI", "value": "2.5 log2 enrichment (interaction score)"}, {"measurement": "binding signal", "setting": "PUM1 PUF domain R4-DHS", "value": "3.02 log2 enrichment (interaction score)"}]}]}
